Bioassay records (PubChem BioAssay)
GDH-TPI inh – GDH-TPI coupled enzyme inhibition counter-screen; inhibition, % at 4.8 µM; GDH-TPI coupled enzyme counterscreen, NADH absorbance; hit rate 1.2% among 360,000; in the data active means inhibition above about 30%;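 further: 0% = DMSO wells and 100% = wells lacking the enzyme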
RecA splice inh – inhibitors of M. tuberculosis RecA intein splicing. P9WHJ3. cell-free RecA intein splicing, fluorescence. inhibition, % (test concentration not listed). hit rate 0.75% among 290,000; in the data active means inhibition above about 30%; inconclusive means no clear call, values can overlap the other calls;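 further: 0% = vehicle wells and 100% = reference inhibitor control wells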
Target sequence (P9WHJ3 whole entry, looked up, canonical isoform): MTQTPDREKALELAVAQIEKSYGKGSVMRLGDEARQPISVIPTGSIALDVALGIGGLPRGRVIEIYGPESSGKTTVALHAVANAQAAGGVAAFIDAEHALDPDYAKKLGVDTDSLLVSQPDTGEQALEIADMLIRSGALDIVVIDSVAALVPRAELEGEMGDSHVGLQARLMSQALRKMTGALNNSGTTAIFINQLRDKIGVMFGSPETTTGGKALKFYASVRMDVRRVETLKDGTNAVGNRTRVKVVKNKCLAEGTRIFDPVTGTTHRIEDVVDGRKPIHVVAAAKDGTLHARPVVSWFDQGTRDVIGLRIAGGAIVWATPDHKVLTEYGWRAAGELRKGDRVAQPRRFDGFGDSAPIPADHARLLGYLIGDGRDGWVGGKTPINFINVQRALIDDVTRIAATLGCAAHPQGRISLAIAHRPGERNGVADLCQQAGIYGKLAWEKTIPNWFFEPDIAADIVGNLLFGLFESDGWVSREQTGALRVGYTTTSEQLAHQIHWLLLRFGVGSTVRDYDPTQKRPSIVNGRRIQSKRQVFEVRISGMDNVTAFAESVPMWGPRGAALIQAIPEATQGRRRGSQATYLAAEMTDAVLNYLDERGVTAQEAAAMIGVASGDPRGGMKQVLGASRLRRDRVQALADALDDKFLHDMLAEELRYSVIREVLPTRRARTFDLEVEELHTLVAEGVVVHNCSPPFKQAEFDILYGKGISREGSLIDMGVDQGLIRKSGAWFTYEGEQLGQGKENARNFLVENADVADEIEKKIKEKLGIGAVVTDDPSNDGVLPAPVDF
Mtb betalactam – beta-lactam sensitization of Mtb H37Rv; hit rate 0.27% among 330,000; inhibition, % at 25 µM; M. tuberculosis H37Rv growth with meropenem, percent inhibition; call rule not given here;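 further: growth measured after seven days incubation then overnight dye step; 0% = bacteria only wells and 100% = bacteria with antibiotic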
Rv3671c protease – inhibitors of M. tuberculosis serine protease Rv3671c; P9WHR9; inhibition, % at 5.96 µM; hit rate 0.048% among 320,000; AID 2606; in the data active means inhibition above about 38%;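 further: extracellular domain of Rv3671c used as enzyme; 0% = enzyme with DMSO and 100% = no enzyme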
Mtb UGM inh – Mtb UDP-galactopyranose mutase inhibition; inhibition, % at 10 µM; hit rate 0.06% among 320,000; purified UGM, fluorescence polarization probe displacement; P9WIQ1; in the data active means inhibition above about 10%, passing the limit was not always enough; inconclusive means no clear call, values can overlap the other calls
FBA Mtb inh – inhibits M. tuberculosis FBA enzyme. purified M. tuberculosis FBA, fluorescence read-out. inhibition, % at 1 µM. hit rate 2.3% among 360,000. AID 588726; in the data active means inhibition above about 27%;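 further: 0% = vehicle and 100% = reference inhibitor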
Starred values were filed as active, the others as inactive; ? = inconclusive; · = not tested or not shown; + = active, no number. Only some compounds are listed: those with a hit (about 4% of all), similar ones and a draw of the others.

SMILES	GDH-TPI inh	RecA splice inh	Mtb betalactam	Rv3671c protease	Mtb UGM inh	FBA Mtb inh
COc1cc(NC(=O)C2CC(=O)N(CCc3ccccc3)C2)cc(OC)c1 (stereo not drawn)	-6	2	-1	3	0	0
O=C(O)COc1ccccc1/C=N/NC(=O)CNC(=O)c1ccc(F)cc1	15	-3	-4	8	2	-6
Cc1ccc(NC(=O)CCN2C(=O)CSC2=O)c(C)c1	-5	2	-9	6	3	1
COc1cc(NC(=O)CCc2ccccc2)c(C(=O)O)cc1OC	1	1	2	8	2	1
CCc1nc2c(OCc3ccccc3OC)cccn2c1N(C)C(=O)C(C)C	3	·	·	·	·	-1
CSc1ccc(/C=N/NC(=O)c2cccc(O)c2)cc1	49*	0	68	-9	-1	2
CCOC(=O)c1ccc(N2C(=O)c3n[nH]c(C)c3C2c2cccnc2)cc1 (stereo not drawn)	1	-3	-3	-9	-1	1
CC(NC(=O)CSc1nc2ccccc2n1C)c1ccccc1 (stereo not drawn)	7	0	2	3	1	-1
CCOc1ccc(C2C(C#N)=C(N)Oc3nc[nH]c(=O)c32)cc1OC (stereo not drawn)	3	-4	-1	-7	-1	2
Cc1ccc(OCC(=O)Nc2ccc(Cl)cc2)c(-n2nc3ccccc3n2)c1	0	0	10	-3	-1	1
COc1ccc(/C=C2\SC(=O)N(CCNC(=O)CCS(=O)(=O)c3ccc(C)cc3)C2=O)cc1	33*	1	2	-8	3	3
O=C1CN(S(=O)(=O)c2ccccc2)CCN1S(=O)(=O)c1ccccc1	1	-1	-4	4	-1	2
Cc1[nH]c2ccccc2c1/C=N/NC(N)=S	37*	-1	92	5	-1	-1
N#C/C(=C\c1cn(-c2ccccc2)nc1-c1cccnc1)c1nnc2n1CCCCC2	39*	3	8	4	2	3
Cn1c(=O)c(=O)n(C)c2cc(S(=O)(=O)N3CCOCC3)ccc21	1	5	8	4	-1	5
CCCCNc1c(-c2ccc(OC)c(SC3CCCCC3)c2)nc2cc(C)ccn12	18	10	99	10	-1	24
COCCOC(=O)c1c(N)n(CCCN2CCOCC2)c2nc3ccccc3nc12	15	-65	-6	-1	0	166*
CC(C)(C)OC(=O)N/N=C/c1ccc(N2CCOCC2)s1	35*	-3	-10	-4	-1	-3
CC(C)(C)NC(=O)CSc1nc2cc(S(=O)(=O)N3CCCCC3)ccc2o1	-5	·	-3	10	1	-1
CC(=O)/C(=C/c1ccccc1)C(=O)Nc1ccccc1C	7	-1	13	-3	-1	-2
COC(=O)Cc1c(C)c2ccc(OCC(=O)N(C)C)cc2oc1=O	20	3	-1	1	0	138*
N#CC(C#N)=NNc1ccc(S(=O)(=O)N2CCCC2)cc1	14	30*	-1	10	-1	-3
CN(C(=O)c1ccc(C#N)cc1)c1nnc(-c2ccccn2)s1	1	1	·	·	·	5
O=C(COc1ccccc1C(=O)N/N=C\c1ccc(O)c(O)c1)N/N=C/c1ccc(O)c(O)c1	56*	-5	18	-4	-2	1
O=C(NCCCn1ccnc1)c1cccc(S(=O)(=O)Nc2ccccc2F)c1	16	0	1	4	3	3
SMILES	GDH-TPI inh	RecA splice inh	Mtb betalactam	Rv3671c protease	Mtb UGM inh	FBA Mtb inh
COc1cc2[nH]c(C(=O)N3CCC(Cc4ccccc4)CC3)cc2c(OC)c1OC	-7	7	-3	-3	3	1
Cc1cccn2c(=O)c3cc(S(=O)(=O)c4ccc(F)cc4)c(=N)n(Cc4ccco4)c3nc12	0	-28	-5	-10	5	116*
C/C(=N\N1C(C)CCCC1C)c1ccccc1O (stereo not drawn)	3	4	4	-4	0	2
O=C(O)c1cccc(-c2ccc(/C=N/n3cnnc3)o2)c1	35*	-4	2	0	5	19
CCc1ccc(N=C2NC(=O)/C(=C/c3ccc(OCC(=O)O)c(OC)c3)S2)cc1	19	2	·	·	·	-1
COC(=O)c1sc(-c2ccccc2)cc1NC(=O)c1cc(OC)cc(OC)c1	7	-1	5	9	3	1
CN(C)C(=O)CSc1ccccc1C(=O)OCC(=O)NC1CC1	5	·	-5	2	1	-1
Cc1c(/C=N/NC(=O)c2cccnc2)c2ccccn2c1C(=O)c1ccc(F)cc1	·	-1	-1	-5	2	·
C=C(C)Cn1c2ccc(NC(=O)NCC)cc2c(=O)n1C	7	·	·	·	·	+
O=C1Nc2ccc([N+](=O)[O-])cc2C1(O)N1CCCCCC1 (stereo not drawn)	33*	0	-1	-4	-6	-1
C[C@@H]1C(c2ccc(F)cc2)=NN(c2ccccc2)[C@H]1C(=O)N1CCOC1=O	20	·	·	·	·	2
CC1(C)Cc2c(sc3[nH]c(=S)n(Cc4ccco4)c(=O)c23)CO1	37*	0	5	-1	-1	-4
C=CCn1c(-c2cccc(OC)c2)n[nH]c1=S	0	0	-7	-15	1	1
COc1ccc2cc(C(=O)NCc3ccco3)c(=Nc3ccc(C(=O)O)cc3)oc2c1	25	5	-2	-46	0	14
Cn1c(CC(=O)Nc2ccc(Cl)c(Cl)c2)n[nH]c1=S	-1	4	0	1	0	55*
CCC1(C)Cc2c(sc3nc(SC)[nH]c(=S)c23)CO1 (stereo not drawn)	·	-1	14	2	3	·
COc1ccc(CCNc2cc(N3CCN(C(=O)c4ccc(C)cc4)CC3)ccc2[N+](=O)[O-])cc1OC	·	-3	-2	43*	-2	·
COCOc1ccc(-c2ncc(OCCN3CCCC3=O)nc2NC(=O)c2cc3ccccc3s2)cc1	21	·	·	·	·	-2
CN1C(=O)N(C)C2(CC1(C)C)CC(C)(C)N(C)C(=O)N2C	-7	-2	-3	6	-1	-3
O=C(NC(=S)NC1CCN(Cc2ccccc2)CC1)c1ccc(F)cc1	2	1	-9	2	-3	+
